# Values without a mark were called inactive.
# System: Vero E6 infected with SARS-CoV-2
# Test: inhibition of SARS-CoV-2 cytopathic effect; higher = more antiviral protection, active = above 15
# Settings: 48 h
SMILES,inhibition of SARS-CoV-2 cytopathic effect (1 nM) [%],inhibition of SARS-CoV-2 cytopathic effect (8.33 nM) [%],inhibition of SARS-CoV-2 cytopathic effect (100 nM) [%],inhibition of SARS-CoV-2 cytopathic effect (833.33 nM) [%],inhibition of SARS-CoV-2 cytopathic effect (10000 nM)
Cc1ncc(CO)c(C=O)c1O [pyridoxal],4.33,2.21,0.26,-1.64,1.19%
O=C1NC(c2cccc([N+](=O)[O-])c2)=CCN1c1ccccc1O [icilin],-1.18,2.89,1.15,0.66,0.77%
COc1cc2c(cc1C(F)(F)F)N(C(=O)Nc1cc(F)cc(-c3cccnc3)c1)CC2,1.91,2.35,0.87,2.32,2.45%
CC[C@@H]1C(=O)N(C)c2cnc(Nc3ccc(C(=O)N[C@H]4CC[C@H](N5CCN(CC6CC6)CC5)CC4)cc3OC)nc2N1C(C)C [volasertib],4.01,-1.24,-0.02,-9.3,-14.9%
Cn1c(C#N)ccc1-c1ccc2c(c1)C(C)(C)OC(=S)N2 [tanaproget],3.59,4.95,0.34,3.55,1.06%
COc1cc2c(cc1OC)CN(CCc1ccc(NC(=O)c3cccc4c(=O)c5cccc(OC)c5[nH]c34)cc1)CC2 [elacridar],14.2,2.41,0.67,-0.09,-4.73%
Cc1cc(-c2nc(C(=O)Nc3cn(C4CCOCC4)nc3C(N)=O)co2)ccn1,-2.34,-3.32,-0.57,-4.01,-5.6%
CC(=O)O[C@@H]1C[C@H]2C(C)(C)C(=O)C=C[C@]2(C)[C@H]2CC[C@@]3(C)[C@H](c4ccoc4)OC(=O)[C@H]4O[C@]43[C@@]21C [gedunin],-1.35,-1.68,-1.07,6.09,19% (active)

# — the supplement of paper PMC13380429
